# Laboratory results taken from PubChem BioAssay (NCATS).
# Assays:
# [1] = qHTS profiling of the MIPE4 collection as inhibitors of Plasmodium falciparum (3D7) proliferation (AID 743344);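 further: scaled between DMSO vehicle wells and 0.29 µM artemisinin as full inhibition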; details: P. falciparum 3D7 in erythrocytes, SYBR Green DNA fluorescence, 72 h; at 28.5 µM unless noted
# Outline: (§1)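 Parasite DNA was quantified by SYBR Green I fluorescence (ex 485, em 535 nm) after overnight lysis in saponin/Triton buffer at room temperature. Cultures at 0.3% parasitemia and 2.5% hematocrit were first exposed to compound for 72 h at 37 C; signals were normalised to artemisinin (0.29 uM) and vehicle wells.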
# [2] = qHTS profiling of the MIPE4 collection as inhibitors of Plasmodium falciparum (DD2) proliferation (AID 743345); details: P. falciparum Dd2 in erythrocytes, SYBR Green DNA, 72 h; at 28.5 µM unless noted
# Outline: as §1
# [3] = qHTS profiling of the MIPE4 collection as inhibitors of Plasmodium falciparum (DD2) proliferation (Rep 2) (AID 743346); details: P. falciparum Dd2 in erythrocytes, SYBR Green DNA, 72 h; at 28.5 µM unless noted
# Outline: as §1
# [4] = qHTS profiling of the MIPE4 collection as inhibitors of Plasmodium falciparum (HB3) proliferation (AID 743347);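 further: plate controls were DMSO vehicle wells for no effect and artemisinin wells for full effect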; details: P. falciparum HB3 in erythrocytes, SYBR Green DNA, 72 h; at 28.5 µM unless noted
# Outline: as §1
# [5] = High-throughput drug toxicity screening in the BPDCN cell line Gen2.2 (AID 1224824); details: Gen2.2 BPDCN cells; at 45.8 µM (top of the series) unless noted;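 further: cells exposed to compounds for 48 h before reading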
# Outline: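 Gen2.2, 500 cells/well, phenol red-free RPMI/10% FBS/Pen-Strep; 48 h cpd, 37 °C/5% CO2; CTG lum, 15 min RT. Norm: DMSO = 100%, bortezomib 9.2 uM final = 0%.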
Structure (SMILES),"parasite growth, % of DMSO control [1] [%]","parasite growth remaining, % of DMSO control (lower = more inhibition) [2] [%]","parasite growth, % of control (lower = inhibition) [3] [%]","growth, % of control [4] [%]","cell viability, % of control (lower = more cytotoxic) [5] [%]"
NC(=O)c1ncn([C@@H]2O[C@H](CO)[C@@H](O)[C@@H]2O)c1O,109,33.1,102,71.4,113
OCc1ccccc1O[C@@H]1O[C@H](CO)[C@H](O)[C@H](O)[C@H]1O,95.9,96.7,89.7,92.1,151
CN1CCc2c(c3ccccc3n2Cc2ccc(C(=O)NO)cc2)C1,5.11,12.1,15.2,5.01,4.7
CCOC(=O)C1=C(C)NC(=S)NC1c1cccc(O)c1 (stereo not given),90.7,93.6,85.5,39,48.9
N#CNC(=NCCCCCCOc1ccc(Cl)cc1)Nc1ccncc1,12.1,35.9,28,3.38,25.6
CC(C)NC[C@@H](C(=O)N1CCN(c2ncnc3c2[C@H](C)C[C@H]3O)CC1)c1ccc(Cl)cc1,5.13,64.9,5.81,2.94,1.71
CS(=O)(=O)N1CCc2c(-c3cnc(N)nc3)nc(N3CCOCC3)nc21,5.02,9.76,6.07,2.07,10.4
COc1cc(CCc2cc(NC(=O)c3ccc(N4C[C@@H](C)N[C@@H](C)C4)cc3)n[nH]2)cc(OC)c1,50.5,66.7,43.7,10.3,14
O=C(CN1C(=O)C2(CCCC2)NC[C@H]1c1cc(F)cc(F)c1)Nc1ccc2c(c1)C[C@@]1(C2)C(=O)Nc2ncccc21,26,86.9,26.1,40.3,124
O=C(c1ccc(F)cc1)N1CCC[C@H](c2nc(-c3ccc(F)cc3)no2)C1,74.1,94.6,70.9,82.2,93.8
CC(O)(C#Cc1ccc2c(c1)N(c1nc(N)ncc1Cl)CC2)c1nccs1 (stereo not given),11.7,33.4,22.8,5.79,279
COc1ccc(CCC(=O)c2c(O)cc(O[C@@H]3O[C@H](CO)[C@@H](O)[C@H](O)[C@@H]3O[C@@H]3O[C@@H](C)[C@H](O)[C@@H](O)[C@@H]3O)cc2O)cc1O,6.07,17.8,41.2,6.55,77
CCCNS(=O)(=O)Nc1ncnc(OCCOc2ncc(Br)cn2)c1-c1ccc(Br)cc1,102,99.9,82.3,88.3,180
Cn1cc(C2=C(c3c4n(c5ccccc35)CCC(CN)C4)C(=O)NC2=O)c2ccccc21 (stereo not given),3.66,5.71,11,3.72,3.32
COc1cc2ncnc(Nc3cccc(Br)c3)c2cc1OC,8.2,37.1,48.9,8.18,64
N[C@H]1CN(c2c(F)cc3c(=O)c(C(=O)O)cn(C4C[C@@H]4F)c3c2Cl)CC12CC2 (stereo not given in full),20.3,24.5,27.8,10,92.2
CC(=O)C1=C(O)C=C2Oc3c(C(C)=O)c(O)c(C)c(O)c3C2(C)C1=O (stereo not given),82.6,97.8,81,99,141
COc1cc2c(Nc3ccc(Cl)c(Cl)c3F)ncnc2cc1OCC1C[C@@H]2CN(C)C[C@H]2C1,6.7,7.75,18.3,7.13,2.56
COc1cccc2c1C(=O)c1c(O)c3c(c(O)c1C2=O)C[C@@](O)(C(=O)CO)C[C@@H]3O[C@H]1C[C@H](N)[C@@H](O)[C@H](C)O1,3.7,4.88,4.28,2.54,8.09
COC(=O)[C@@H]1[C@H]2C[C@@H]3c4[nH]c5ccccc5c4CCN3C[C@@H]2CC[C@@H]1O,79.9,93.2,69.1,66.3,24.1
C[C@H](NC(=O)Cc1cc(F)cc(F)c1)C(=O)N[C@H](C(=O)OC(C)(C)C)c1ccccc1,74.2,95.2,79.9,99.7,89
CC(C)c1cc(C(C)C)c(CC(=O)NS(=O)(=O)Oc2c(C(C)C)cccc2C(C)C)c(C(C)C)c1,82.5,89.6,80.1,89.6,94.3
CC[C@]12C=CCN3CC[C@@]4(c5cc([C@@]6(C(=O)OC)C[C@H]7C[C@@H](C(C)(F)F)CN(Cc8c6[nH]c6ccccc86)C7)c(OC)cc5N(C)[C@H]4[C@@](O)(C(=O)OC)[C@H]1OC(C)=O)[C@@H]32,17,12.3,24.8,16.3,8.97
Cc1cnc(NC(=O)Nc2cc(Br)c(C)cc2OC[C@@H]2CNCCO2)cn1,5.93,7.73,8.58,2.97,20.9
COC[C@H](NC(=O)c1cnc(C)s1)C(=O)N[C@@H](COC)C(=O)N[C@@H](Cc1ccccc1)C(=O)[C@@]1(C)CO1,5.4,7.34,12.2,5.53,0.973
CCN(CC)CCCCNc1ncc2c(n1)N(C)C(=O)N(c1c(Cl)c(OC)cc(OC)c1Cl)C2,25.2,17.7,23.7,11.3,138
